Potency data for 16 molecules are collected here from PubChem BioAssay (Tox21).

Structures are written as SMILES. Records with an inconclusive call do not appear. Activity calls are given as the source filed them. Calls follow the shape of the dose curve; as a rule, active = well fitted curve in the direction sought with a large enough effect in the repeat runs; inconclusive = weak or mixed curves; inactive = no such curve, though single readings can be large; an effect the other way counts as inactive or inconclusive.

The nature of assay [1]: Caspase-3/7 induction in CHO-K1 cells by small molecules, qHTS cell viability counter screen (AID 1346979). Also: nearly all actives have a fitted effect of over 35% in size. Also: potency is read from the fitted curve at half-maximal effect. The essentials: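 Cytotoxicity counter screen run in parallel with the caspase-3/7 assay: CHO-K1 cells, 16hr compound treatment at 37C, then CellTiter-Fluor for 1hr before fluorescence reading.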
(In general: Quantitative high-throughput screening tests each substance at several concentrations.)

Assay [2] is described as follows: Caspase-3/7 induction in CHO-K1 cells by small molecules, qHTS assay (AID 1346980). Also: nearly all actives have a fitted effect of over 15% in size. The essentials:
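Wild-type CHO-K1 cells exposed to compounds for 17hr at 37 C, 5% CO2. Caspase-3/7 activity then measured by Caspase-Glo 3/7 luminescence after 30min at room temperature.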

Assay [3] is described as follows: Caspase-3/7 induction in HepG2 cells by small molecules, qHTS cell viability counter screen (AID 1346981). Also: nearly all actives have a fitted effect of over 30% in size. Also: potency is read from the fitted curve at half-maximal effect. The gist of the method:
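In this quantitative HTS counter screen, compounds delivered in DMSO were left on unmodified HepG2 cells for 16 hr at 37 C. Viability was then determined fluorometrically with CellTiter-Fluor, in parallel with caspase-3/7 induction in the same wells.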

In assay [4] the target is Nuclear receptor subfamily 1 group I member 2 (Homo sapiens) (UniProt O75469). As to the kind of experiment: Human pregnane X receptor (PXR) small molecule agonists, qHTS assay (AID 1346982). Also: nearly all actives have a fitted effect of over 35% in size. The gist of the method: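 Reporter HepG2 cells expressing PXR-Luc are cultured in charcoal-stripped FBS (5%), treated with compounds for 24 hr at 37 C, and assayed by ONE-Glo luminescence after 30 min at room temperature.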
Nuclear receptor subfamily 1 group I member 2 (Homo sapiens), sequence (O75469 whole entry, looked up): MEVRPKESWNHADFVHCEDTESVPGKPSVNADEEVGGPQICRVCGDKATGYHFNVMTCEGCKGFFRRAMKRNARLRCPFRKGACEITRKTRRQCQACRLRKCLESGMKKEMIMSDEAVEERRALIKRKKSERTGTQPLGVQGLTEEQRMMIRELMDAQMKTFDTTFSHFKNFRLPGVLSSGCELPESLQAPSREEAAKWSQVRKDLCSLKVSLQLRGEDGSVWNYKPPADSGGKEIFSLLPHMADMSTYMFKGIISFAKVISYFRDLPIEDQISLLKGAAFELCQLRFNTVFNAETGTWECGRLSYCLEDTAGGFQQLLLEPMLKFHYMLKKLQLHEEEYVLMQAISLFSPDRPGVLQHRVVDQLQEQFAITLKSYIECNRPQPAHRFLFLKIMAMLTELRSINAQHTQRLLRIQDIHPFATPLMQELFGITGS

Assay [5] has as its target Cytochrome P450 2D6 (Homo sapiens) (UniProt P10635). Put plainly: Cytochrome P450 Family 2 Subfamily D Member 6 (CYP2D6) small molecule antagonists: luciferase reporter qHTS assay (AID 1671196). Also: nearly all actives have a fitted effect of over 50% in size. Also: potency is read from the fitted curve at half-maximal effect. The essentials: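 Test chemicals meet CYP2D6 plus proluciferin substrate (10 min, RT); NADPH regenerating solution then drives turnover for 1 h. Detection reagent halts the reaction; luminescence measured after 20 min.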
For orientation: A reporter such as luciferase makes a cellular process visible.

Assay [6] concerns the target Cytochrome P450 2C19 (Homo sapiens) (UniProt P33261). As to the kind of experiment: Cytochrome P450 Family 2 Subfamily C Member 19 (CYP2C19) small molecule antagonists: luciferase reporter qHTS assay (AID 1671197). Also: nearly all actives have a fitted effect of over 65% in size. Also: potency is read from the fitted curve at half-maximal effect. The gist of the method:
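Enzyme-substrate mix with proluciferin substrate (P450-Glo CYP2C19 system) preincubated with compounds 10 min at room temperature; NADPH regeneration solution added, 37C for 1 h; detection reagent stops reaction, luminescence read after 20 min. Ketoconazole positive control.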

Assay [7] deals with Cytochrome P450 1A2 (Homo sapiens) (UniProt P05177). Put plainly: Cytochrome P450 Family 1 Subfamily A Member 2 (CYP1A2) small molecule antagonists: luciferase reporter qHTS assay (AID 1671199). Also: nearly all actives have a fitted effect of over 50% in size. Also: potency is read from the fitted curve at half-maximal effect. The essentials: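 Steps: enzyme-substrate mix dispensed; test compounds and furafylline control pinned in; 10 min room temperature; NADPH regeneration solution added, 1 h; reaction stopped with luciferin detection reagent; luminescence read after 20 min.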
Cytochrome P450 1A2 (Homo sapiens), sequence (P05177 whole entry, looked up): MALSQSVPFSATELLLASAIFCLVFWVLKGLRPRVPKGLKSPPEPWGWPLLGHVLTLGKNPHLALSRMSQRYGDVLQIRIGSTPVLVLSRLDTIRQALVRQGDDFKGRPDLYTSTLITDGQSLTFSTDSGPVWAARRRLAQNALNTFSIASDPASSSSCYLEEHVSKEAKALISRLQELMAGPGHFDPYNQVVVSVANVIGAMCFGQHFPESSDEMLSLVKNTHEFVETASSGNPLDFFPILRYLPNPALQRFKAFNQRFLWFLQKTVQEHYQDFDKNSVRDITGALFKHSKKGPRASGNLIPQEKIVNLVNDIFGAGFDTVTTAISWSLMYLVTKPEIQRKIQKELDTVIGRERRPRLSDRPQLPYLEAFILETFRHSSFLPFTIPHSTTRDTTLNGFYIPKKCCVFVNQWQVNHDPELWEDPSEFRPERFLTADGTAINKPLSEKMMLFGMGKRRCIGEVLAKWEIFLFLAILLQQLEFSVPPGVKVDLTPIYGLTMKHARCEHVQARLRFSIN

In assay [8] the target is Voltage-gated inwardly rectifying potassium channel KCNH2 (Homo sapiens) (UniProt Q12809). As to the kind of experiment: Human Ether-a-go-go-Related Gene (hERG) channel small molecule antagonists: fluorescence cell-based qHTS assay (AID 1671200). Also: nearly all actives have a fitted effect of over 50% in size. Also: potency is read from the fitted curve at half-maximal effect. The gist of the method: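 Fluorescence at 540 nm emission (480 nm excitation) was recorded kinetically for 2 min at 1-second intervals once the thallium-containing stimulus reached cells previously loaded with FluxOR II dye.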
Voltage-gated inwardly rectifying potassium channel KCNH2 (Homo sapiens), sequence (Q12809 whole entry, looked up): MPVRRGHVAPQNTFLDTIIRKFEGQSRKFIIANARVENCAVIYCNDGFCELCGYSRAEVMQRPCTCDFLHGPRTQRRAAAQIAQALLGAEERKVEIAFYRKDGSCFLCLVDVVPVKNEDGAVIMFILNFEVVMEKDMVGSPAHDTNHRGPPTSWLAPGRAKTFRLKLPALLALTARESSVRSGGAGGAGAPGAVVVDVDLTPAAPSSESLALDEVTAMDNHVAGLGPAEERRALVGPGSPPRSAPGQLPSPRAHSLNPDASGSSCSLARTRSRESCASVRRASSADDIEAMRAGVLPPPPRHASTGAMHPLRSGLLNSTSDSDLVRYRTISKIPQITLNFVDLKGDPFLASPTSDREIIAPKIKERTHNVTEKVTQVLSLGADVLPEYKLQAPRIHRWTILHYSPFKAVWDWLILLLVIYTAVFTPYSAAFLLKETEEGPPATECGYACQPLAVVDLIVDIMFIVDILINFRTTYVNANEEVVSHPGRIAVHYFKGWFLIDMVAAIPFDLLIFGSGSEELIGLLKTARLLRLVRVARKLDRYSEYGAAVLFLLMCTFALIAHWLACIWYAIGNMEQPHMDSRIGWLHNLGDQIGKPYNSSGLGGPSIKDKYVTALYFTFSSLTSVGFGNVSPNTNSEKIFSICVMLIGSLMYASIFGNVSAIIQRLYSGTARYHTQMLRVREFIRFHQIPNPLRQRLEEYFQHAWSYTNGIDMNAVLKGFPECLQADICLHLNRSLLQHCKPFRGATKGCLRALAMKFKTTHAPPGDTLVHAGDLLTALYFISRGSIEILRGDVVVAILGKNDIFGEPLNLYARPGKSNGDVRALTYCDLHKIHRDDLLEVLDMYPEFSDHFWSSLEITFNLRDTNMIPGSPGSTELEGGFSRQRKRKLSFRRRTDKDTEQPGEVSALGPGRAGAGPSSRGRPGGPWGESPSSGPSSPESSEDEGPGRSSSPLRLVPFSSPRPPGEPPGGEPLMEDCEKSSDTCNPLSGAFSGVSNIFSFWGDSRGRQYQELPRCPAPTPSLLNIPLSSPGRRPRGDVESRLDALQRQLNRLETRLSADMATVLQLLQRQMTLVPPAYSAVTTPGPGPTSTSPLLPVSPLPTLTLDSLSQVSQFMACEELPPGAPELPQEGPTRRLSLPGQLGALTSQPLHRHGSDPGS
A general note: hERG is a cardiac potassium channel; its block is linked to QT prolongation.

In assay [9] the target is Cytochrome P450 2C9 (Homo sapiens) (UniProt P11712). As to the kind of experiment: Cytochrome P450 Family 2 Subfamily C Member 9 (CYP2C9) small molecule antagonists: luciferase reporter qHTS assay (AID 1671198). Also: nearly all actives have a fitted effect of over 50% in size. Also: potency is read from the fitted curve at half-maximal effect. The essentials: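 P450-Glo proluciferin substrate with CYP2C9 enzyme; 10 min RT preincubation, then NADPH regeneration 1 h at 37C; luciferin detection reagent 20 min RT, luminescence in relative luminescence units.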
Cytochrome P450 2C9 (Homo sapiens), sequence (P11712 whole entry, looked up): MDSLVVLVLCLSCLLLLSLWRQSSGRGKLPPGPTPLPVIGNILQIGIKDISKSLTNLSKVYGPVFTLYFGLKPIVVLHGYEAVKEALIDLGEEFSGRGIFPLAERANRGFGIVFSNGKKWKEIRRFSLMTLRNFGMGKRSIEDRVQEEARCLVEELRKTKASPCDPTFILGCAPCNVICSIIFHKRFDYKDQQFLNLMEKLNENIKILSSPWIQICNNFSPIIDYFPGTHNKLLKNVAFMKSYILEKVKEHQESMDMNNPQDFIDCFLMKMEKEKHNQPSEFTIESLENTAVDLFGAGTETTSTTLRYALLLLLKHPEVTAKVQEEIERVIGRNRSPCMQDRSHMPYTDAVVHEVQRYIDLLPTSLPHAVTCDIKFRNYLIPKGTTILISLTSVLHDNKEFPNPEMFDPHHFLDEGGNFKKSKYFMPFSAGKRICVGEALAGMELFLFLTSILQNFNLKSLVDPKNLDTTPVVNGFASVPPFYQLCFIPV

Assay [10] has as its target Cytochrome P450 3A4 (Homo sapiens) (UniProt P08684). As to the kind of experiment: Cytochrome P450 Family 3 Subfamily A Member 4 (CYP3A4) small molecule antagonists: luciferase reporter qHTS assay (AID 1671201). Also: nearly all actives have a fitted effect of over 50% in size. Also: potency is read from the fitted curve at half-maximal effect. The gist of the method:
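qHTS, 1536-well. CYP3A4 + proluciferin substrate, cpd 10 min RT → NADPH regen 1 h RT → detection reagent 20 min → luminescence (RLU). Ketoconazole positive control.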

Assay [11] deals with Nuclear receptor subfamily 1 group I member 2 (Homo sapiens) (UniProt O75469). As to the kind of experiment: CYP3A4 induction through human pregnane X receptor (PXR) by small molecules, qHTS assay (AID 1346984). Also: nearly all actives have a fitted effect of over 40% in size. The gist of the method:
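Induction measured in HepG2-based DPX-2 cells co-expressing human PXR and a CYP3A4 promoter-driven luciferase. After a 24-hour compound exposure, cells received CYP3A4 luciferin substrate at 3uM final for 3 hours, and light output was then recorded.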

The target is the same in assay [12]. Put plainly: Human pregnane X receptor (PXR) activation by small molecules, qHTS assay (AID 1346985). Also: nearly all actives have a fitted effect of over 40% in size. The gist of the method: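 DPX-2 cells (HepG2 co-transfected with a PXR response element and a CYP3A4-promoter luciferase construct) were seeded at 2,000 per well, rested 5 hr at 37C, then exposed to DMSO-dissolved compounds for 24 hr. Activation was read as luciferase luminescence.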

Cytochrome P450 3A4 (Homo sapiens), sequence (P08684 whole entry, looked up): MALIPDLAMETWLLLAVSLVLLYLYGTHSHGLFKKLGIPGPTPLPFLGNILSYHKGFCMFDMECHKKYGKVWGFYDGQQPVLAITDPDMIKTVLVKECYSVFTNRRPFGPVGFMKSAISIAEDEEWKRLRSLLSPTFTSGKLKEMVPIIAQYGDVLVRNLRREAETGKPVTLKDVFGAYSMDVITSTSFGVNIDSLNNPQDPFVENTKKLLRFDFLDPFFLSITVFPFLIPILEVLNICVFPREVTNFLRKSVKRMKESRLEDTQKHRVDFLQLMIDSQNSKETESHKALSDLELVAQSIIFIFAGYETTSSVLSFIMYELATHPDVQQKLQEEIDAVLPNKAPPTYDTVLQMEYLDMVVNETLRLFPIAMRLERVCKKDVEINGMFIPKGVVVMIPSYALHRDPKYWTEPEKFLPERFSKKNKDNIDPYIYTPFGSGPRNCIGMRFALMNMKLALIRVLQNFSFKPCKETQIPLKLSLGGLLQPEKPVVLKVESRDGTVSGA
Cytochrome P450 2C19 (Homo sapiens), sequence (P33261 whole entry, looked up): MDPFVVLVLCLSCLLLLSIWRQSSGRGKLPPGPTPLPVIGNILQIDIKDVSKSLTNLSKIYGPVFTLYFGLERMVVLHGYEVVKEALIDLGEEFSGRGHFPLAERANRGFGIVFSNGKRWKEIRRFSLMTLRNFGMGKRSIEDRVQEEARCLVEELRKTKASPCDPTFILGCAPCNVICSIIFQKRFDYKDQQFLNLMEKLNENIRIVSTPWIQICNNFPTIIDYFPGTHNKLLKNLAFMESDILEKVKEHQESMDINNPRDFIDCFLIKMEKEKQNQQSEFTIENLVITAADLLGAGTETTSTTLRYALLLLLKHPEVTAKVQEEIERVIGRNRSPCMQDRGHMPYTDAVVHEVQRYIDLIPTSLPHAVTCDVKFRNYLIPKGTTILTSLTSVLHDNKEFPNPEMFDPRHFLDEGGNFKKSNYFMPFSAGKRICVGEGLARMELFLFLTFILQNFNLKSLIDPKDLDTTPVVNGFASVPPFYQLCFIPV
Cytochrome P450 2D6 (Homo sapiens), sequence (P10635 whole entry, looked up): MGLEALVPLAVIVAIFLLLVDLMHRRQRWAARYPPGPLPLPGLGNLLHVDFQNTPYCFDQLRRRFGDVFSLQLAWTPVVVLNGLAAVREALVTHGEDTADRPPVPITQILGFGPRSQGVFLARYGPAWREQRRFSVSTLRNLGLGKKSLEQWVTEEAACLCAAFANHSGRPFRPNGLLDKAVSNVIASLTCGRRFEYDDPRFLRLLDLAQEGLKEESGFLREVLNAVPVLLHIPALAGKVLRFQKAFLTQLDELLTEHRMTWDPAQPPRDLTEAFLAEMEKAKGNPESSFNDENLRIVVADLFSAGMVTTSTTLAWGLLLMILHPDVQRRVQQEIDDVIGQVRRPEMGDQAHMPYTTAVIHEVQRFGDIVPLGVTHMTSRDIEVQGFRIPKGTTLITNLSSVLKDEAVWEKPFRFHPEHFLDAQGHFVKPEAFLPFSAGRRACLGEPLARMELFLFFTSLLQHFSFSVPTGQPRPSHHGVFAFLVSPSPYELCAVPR

For the molecule `CC(C)=CCCC(C)CCOC(=O)C(C)C` (stereo not drawn), the Potency result in assay [1], in assay [2], in assay [3], in [4], in [5] and in [7] was “inactive” each time. The Potency result in [8] was “inactive”. Moreover, the Potency in [6] was 79.6 µM (active).

As to `Clc1cc(Cl)c(-c2c(Cl)c(Cl)cc(Cl)c2Cl)cc1Cl`, the Potency result in assay [1], in [2], in [3], in assay [4], in [5] and in assay [6] was “inactive” each time. The Potency entry in assay [9], in assay [7], in assay [8] and in assay [10] was “inactive” in each case.

In the case of `CC(C)(C)C1=CC(=O)C=C(C(C)(C)C)C1=O`, the Potency entry in assay [1], in [2], in assay [3], in [4], in assay [5] and in assay [8] was “inactive” each time. In [10], the Potency entry was “inactive”. Besides, in [6], the Potency is 3.17 µM (active).

For `C/C=C/C=N/NC(=O)c1ccncc1`, the Potency entry in assay [1], in assay [2], in assay [3], in [11], in assay [12] and in assay [7] was “inactive” throughout. In [8], the Potency result was “inactive”.

On to `Cn1cnc2ncnc(N)c21`, for which the Potency result in assay [1], in assay [2], in assay [3], in [4], in [6] and in [9] was “inactive” in each case. Besides, the Potency entry in assay [8] and in assay [10] was “inactive” each time. Also, the Potency in assay [7] was 17.7 µM (active).

Regarding `CCOC(OCC)C(=O)c1ccccc1`, the Potency entry in assay [1], in assay [2], in assay [3], in [5], in assay [6] and in assay [9] was “inactive” throughout. In addition, the Potency result in assay [8] and in [10] was “inactive” throughout. Moreover, the Potency in assay [7] was 31.7 µM (active).

In the case of `C=C(C)C(=O)OCCC[Si](Cl)(Cl)Cl`, the Potency entry in assay [1], in assay [2], in [3], in assay [4], in assay [7] and in assay [8] was “inactive” each time. Also, the figures for the Potency in assay [6], in assay [9] and in assay [10] were 80.4 µM (active), 22.7 µM (active) and 12.7 µM (active), respectively.

As for `CN(C)c1ccc(N=Nc2ccccc2C(=O)O)cc1`, the Potency was 9.69 µM (active) in [1]; 54.5 µM (active) in assay [3]; 39.9 µM (active) in [5]; 35.6 µM (active) in assay [6]; 31.7 µM (active) in [9]; 25.2 µM (active) in [7]. The Potency entry in assay [2], in assay [8] and in assay [10] was “inactive” throughout.

On to `CCCC(CC)CCCCCCCN` (stereo not drawn), for which the Potency result in [1], in assay [2] and in [3] was “inactive” throughout. The Potency in assay [5] was 0.817 µM (active); in [6], 0.365 µM (active); in assay [9] it was 25.8 µM (active); in [7] it was 5.15 µM (active); in assay [8], 28.2 µM (active); in [10] it was 3.25 µM (active).

For the molecule `COc1cc(C(=O)NS(=O)(=O)c2ccccc2C)ccc1Cc1cn(C)c2ccc(NC(=O)OC3CCCC3)cc12`, the Potency result in assay [1], in assay [2], in assay [3], in assay [5], in assay [6] and in [7] was “inactive” throughout. Moreover, in [8], the Potency entry is “inactive”. In addition, the Potency in assay [9] was 15.5 µM (active).

For `OCCCCl`, the Potency result in assay [1], in assay [2], in assay [3], in assay [5], in assay [6] and in assay [9] was “inactive” in each case. Moreover, the Potency result in [7], in [8] and in assay [10] was “inactive” in each case.

As to `COc1cc(C=C2CCC/C(=C\c3ccc(O)c(OC)c3)C2=O)ccc1O`, the Potency in [1] is 29.8 µM (active); in assay [3], 29.8 µM (active); in [6], 24.5 µM (active); in [9], 15.5 µM (active). The Potency result in assay [2], in assay [11], in assay [5], in [7] and in assay [8] was “inactive” each time.

Consider `CC1(C)C(=O)N(Br)C(=O)N1Br`, for which the Potency entry in [1], in [2], in [3], in [4], in assay [6] and in assay [7] was “inactive” in each case. The Potency entry in [8] and in assay [10] was “inactive” in each case.

`CC(COC(=O)c1ccccc1)OC(=O)c1ccccc1` (stereo not drawn): the Potency result in assay [1], in assay [2], in assay [3], in [4] and in assay [10] was “inactive” throughout. For the same molecule, the Potency in assay [6] is 20 µM (active); in assay [9] it was 15.9 µM (active); in assay [7] it was 5.64 µM (active); in assay [8], 43.6 µM (active).

Regarding `Cc1cnccn1`, the Potency entry in [1], in assay [2], in assay [3], in [5], in assay [6] and in [9] was “inactive” each time. Also, the Potency entry in assay [7], in [8] and in assay [10] was “inactive” throughout.

Take `CO[Si](CCC1CCC2OC2C1)(OC)OC` (stereo not drawn): the Potency result in [1], in assay [2], in assay [3], in assay [5], in [6] and in [9] was “inactive” in each case. Further, the Potency entry in [7] and in assay [8] was “inactive” each time.
